# Unmarked numbers belong to inactive results. For some of these results: Results with a measured potency or affinity are listed apart. Activity calls are given as the source filed them. Unless noted, how the calls were made is not given here.
# How the values were obtained:
# [1] = antimalarial activity against Dd2 strain (AID 2302;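 active means growth inhibition above 50% at the single 2 µM test dose, taken to imply half-maximal potency below 2 µM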;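 further: 0% = DMSO untreated growth and 100% = chloroquine plus artemisinin killed control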); settings: P. falciparum Dd2 in RBCs, LDH growth readout, 72 h; at 2 µM; hits give high values
# [2] = human hepatoma cell viability loss – ATP luminescence, cytotoxicity control for P. falciparum antimalarial project, primary screen (AID 2303;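 active means inhibition above 50%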;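 further: 0% = DMSO wells and 100% = digitonin-killed cells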); settings: HepG2 viability, 24-48 h, at 10 µM, hits give high values
# [3] = molecular target: L-lactate dehydrogenase (Plasmodium falciparum (isolate CDC / Honduras)) (UniProt Q27743); test: PfLDH activity inhibition – cell lysate, 3D7 strain, counter-screen for P. falciparum growth inhibition project (AID 2304);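 further: 0% = vehicle and 100% = reference inhibitor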; settings: P. falciparum 3D7 crude extract, LDH APAD/NBT absorbance; at 2 µM; hits give high values
# [4] = inhibition of 3D7 malaria parasite growth – strain 3D7 (AID 2306);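 further: 0% = DMSO wells and 100% = chloroquine plus artemisinin control wells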; settings: P. falciparum 3D7 erythrocytic growth, LDH absorbance, 72 h; at 2 µM; hits give high values
# [5] = molecular target: Calcium-dependent protein kinase 1 (Plasmodium falciparum (isolate 3D7)) (UniProt P62344); test: PfCDPK1 kinase inhibitors, biochemical, TCAMS library (AID 1159585; cut-off not given, nearly all actives have IC50 up to about 0.98 µM;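 further: inhibitors leave more ATP so luminescence rises with inhibition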); settings: recombinant PfCDPK1, Kinase-Glo ATP depletion luminescence
# [6] = molecular target: Plasmodium falciparum protein kinase 6 (PK6, PF3D7_1337100) (UniProt Q8IDW1); test: PfPK6 kinase inhibitors, biochemical, TCAMS library (AID 1159586); settings: recombinant PfPK6, Kinase-Glo ATP depletion luminescence
# [7] = molecular target: Protein kinase 7 (PK7), Plasmodium falciparum 3D7 (PF3D7_0213400) (UniProt Q7YTF7); test: inhibition of Plasmodium PK7 catalytic activity – biochemical, TCAMS antimalarial set, Kinase-Glo luminescence (AID 1159587); settings: recombinant PfPK7, Kinase-Glo ATP depletion luminescence
# [8] = molecular target: Calcium-dependent protein kinase 4 (Plasmodium falciparum (isolate 3D7)) (UniProt Q8IBS5); test: PfCDPK4 kinase inhibitors, biochemical, TCAMS library (AID 1159588; cut-off not given, nearly all actives have IC50 up to about 0.91 µM); settings: recombinant PfCDPK4, Kinase-Glo ATP depletion luminescence
# Sequence of Calcium-dependent protein kinase 4 (Plasmodium falciparum (isolate 3D7)) (Q8IBS5 whole entry, looked up): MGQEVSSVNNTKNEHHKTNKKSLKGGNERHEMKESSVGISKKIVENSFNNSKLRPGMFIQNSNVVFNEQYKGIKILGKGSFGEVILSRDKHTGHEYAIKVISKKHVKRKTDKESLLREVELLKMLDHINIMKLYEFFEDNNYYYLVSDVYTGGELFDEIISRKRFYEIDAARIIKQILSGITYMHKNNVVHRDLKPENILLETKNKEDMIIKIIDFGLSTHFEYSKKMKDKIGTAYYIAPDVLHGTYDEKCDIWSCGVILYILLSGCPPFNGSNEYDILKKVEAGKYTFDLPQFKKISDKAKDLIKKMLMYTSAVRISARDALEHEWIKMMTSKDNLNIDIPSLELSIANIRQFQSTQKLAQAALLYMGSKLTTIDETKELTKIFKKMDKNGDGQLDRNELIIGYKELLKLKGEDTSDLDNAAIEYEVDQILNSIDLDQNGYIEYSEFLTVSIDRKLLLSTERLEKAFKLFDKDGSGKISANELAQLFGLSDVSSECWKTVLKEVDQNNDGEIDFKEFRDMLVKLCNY
# Sequence of Protein kinase 7 (PK7), Plasmodium falciparum 3D7 (PF3D7_0213400) (Q7YTF7 1-343): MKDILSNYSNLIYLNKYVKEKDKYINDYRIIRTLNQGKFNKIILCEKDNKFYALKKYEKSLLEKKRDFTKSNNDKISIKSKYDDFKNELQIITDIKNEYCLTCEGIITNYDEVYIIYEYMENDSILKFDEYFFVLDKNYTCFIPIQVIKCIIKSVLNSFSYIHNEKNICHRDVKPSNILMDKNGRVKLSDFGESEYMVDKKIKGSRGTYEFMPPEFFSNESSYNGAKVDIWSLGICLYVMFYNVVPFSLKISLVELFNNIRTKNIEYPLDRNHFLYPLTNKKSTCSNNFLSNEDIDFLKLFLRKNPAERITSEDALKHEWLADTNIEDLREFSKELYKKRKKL
# Sequence of Calcium-dependent protein kinase 1 (Plasmodium falciparum (isolate 3D7)) (P62344 whole entry, looked up): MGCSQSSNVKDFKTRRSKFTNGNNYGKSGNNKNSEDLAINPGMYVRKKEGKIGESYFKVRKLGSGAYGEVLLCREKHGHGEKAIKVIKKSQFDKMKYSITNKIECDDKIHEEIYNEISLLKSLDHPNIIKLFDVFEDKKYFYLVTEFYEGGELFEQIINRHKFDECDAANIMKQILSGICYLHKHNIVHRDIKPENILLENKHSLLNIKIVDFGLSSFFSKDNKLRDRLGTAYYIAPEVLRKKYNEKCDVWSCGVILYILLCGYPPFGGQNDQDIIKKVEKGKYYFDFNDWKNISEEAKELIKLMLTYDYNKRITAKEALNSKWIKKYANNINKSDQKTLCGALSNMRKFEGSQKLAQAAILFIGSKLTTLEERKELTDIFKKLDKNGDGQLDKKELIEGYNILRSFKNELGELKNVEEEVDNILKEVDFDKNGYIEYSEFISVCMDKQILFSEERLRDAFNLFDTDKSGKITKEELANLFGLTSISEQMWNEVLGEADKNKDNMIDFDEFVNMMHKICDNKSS
# Sequence of L-lactate dehydrogenase (Plasmodium falciparum (isolate CDC / Honduras)) (Q27743 whole entry, looked up): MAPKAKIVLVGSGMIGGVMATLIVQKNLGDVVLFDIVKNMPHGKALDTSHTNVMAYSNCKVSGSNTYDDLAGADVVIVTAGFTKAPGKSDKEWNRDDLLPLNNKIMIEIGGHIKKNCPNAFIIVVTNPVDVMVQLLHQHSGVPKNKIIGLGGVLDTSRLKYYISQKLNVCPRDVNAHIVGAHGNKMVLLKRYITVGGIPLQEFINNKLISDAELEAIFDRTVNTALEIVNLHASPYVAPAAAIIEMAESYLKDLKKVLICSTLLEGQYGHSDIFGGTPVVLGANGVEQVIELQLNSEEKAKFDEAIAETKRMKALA
# Sequence of Plasmodium falciparum protein kinase 6 (PK6, PF3D7_1337100) (Q8IDW1 1-305): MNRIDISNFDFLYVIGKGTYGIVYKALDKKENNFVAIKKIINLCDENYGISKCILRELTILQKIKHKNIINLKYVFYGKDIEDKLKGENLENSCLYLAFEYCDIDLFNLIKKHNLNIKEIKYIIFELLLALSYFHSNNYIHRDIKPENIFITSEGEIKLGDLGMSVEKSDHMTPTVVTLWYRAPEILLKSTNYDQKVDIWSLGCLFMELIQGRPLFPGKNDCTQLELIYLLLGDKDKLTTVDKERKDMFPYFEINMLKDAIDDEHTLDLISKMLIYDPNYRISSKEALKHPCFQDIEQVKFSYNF
SMILES,growth inhibition [1],inhibition [2],inhibition [3] [%],growth inhibition [4],outcome [5],outcome [6],outcome [7],outcome [8]
Cc1cc(Cl)ccc1NC(=O)NCCCCCN1CCC(c2c[nH]c3ccccc23)CC1,8%,59% (active),0,91% (active),inactive,inactive,inactive,inactive
CC1CCCCC1N(C)C1CCN(CCCNC(=O)C=Cc2ccc(Cl)cc2Cl)CC1 (stereo not given),59% (active),53% (active),4,101% (active),inactive,inactive,inactive,inactive
CCOC(=O)c1cccc(N/C(N)=N/c2nc(C)cc(NCCc3ccccc3)n2)c1,72% (active),21%,-6,102% (active),inactive,inactive,inactive,inactive
Cc1cccc2[nH]c(-c3ccc(-c4ccc(CN5CCN(CC6CCCN(C)C6)CC5)cc4)cc3)nc12 (stereo not given),99% (active),91% (active),-7,101% (active),inactive,inactive,inactive,inactive
COc1ccccc1OCCN(CC(O)COc1cccc2[nH]c3ccccc3c12)CC(O)COc1cccc2[nH]c3ccccc3c12 (stereo not given),96% (active),16%,-8,97% (active),inactive,inactive,inactive,inactive
Cc1cc(CNCC(CCNc2cc(=O)c3ccccc3[nH]2)NCc2cc(Br)cc(Br)c2)oc1C (stereo not given),85% (active),4%,2,98% (active),inactive,inactive,inactive,inactive
C#CC(C)(CO)N1CCCC1 (stereo not given),1%,10%,-4,95% (active),inactive,inactive,inactive,inactive
O=C(N[C@@H](Cc1ccccc1)C(=O)NC1CCCCC1)c1ccc(O)c(-c2cccc(C(F)(F)F)c2)c1,36%,11%,-2,96% (active),inactive,inactive,inactive,inactive
CCc1cn(C)c2c(N3CCCC3=O)cc(C(=O)N[C@@H](Cc3ccccc3)[C@H](O)CNC3CCCCC3)cc12,98% (active),8%,-1,97% (active),inactive,inactive,inactive,inactive
N#Cc1ccc2nc(-c3ccccc3)[nH]c2c1,1%,7%,-1,95% (active),inactive,inactive,inactive,inactive
COc1ccc(CNC2Cc3ccccc3C2)cc1-c1ccc(S(=O)(=O)NCCN2CCCC2)cc1,61% (active),40%,-7,101% (active),inactive,inactive,inactive,inactive
COc1cc(C(=O)NCCCN2CCN(c3cccc(Cl)c3)CC2)ccc1-c1cc2cc(Cl)c(Cl)cc2[nH]1,86% (active),35%,0,100% (active),inactive,inactive,inactive,inactive
CCOC(=O)C1=C(C)NC(Cn2ccnc2)=C(C(=O)OCC)C1c1ccc(C(C)(C)C)cc1 (stereo not given),33%,8%,-10,100% (active),inactive,inactive,inactive,inactive
COc1ccc2c(OC)ccc(CNCCCCCCNCc3ccc(OC)c4ccc(OC)cc34)c2c1,98% (active),100% (active),-3,102% (active),inactive,inactive,inactive,inactive
NC(=O)c1cccc(C(=O)Nc2cccc(-c3cccc(-c4nc5ccc(C(F)(F)F)cc5[nH]4)c3)c2)c1,85% (active),71% (active),-5,100% (active),inactive,inactive,inactive,inactive
CC[C@H](NC(=O)c1c(CN2CCC(N3CCCCC3)CC2)c(-c2ccccc2)nc2cc(O)ccc12)c1ccccc1,13%,15%,2,94% (active),inactive,inactive,inactive,inactive
Cc1cc(N(CCCN(C)C)Cc2cc(F)cc(F)c2)nc(Nc2ccc(Cl)cc2)n1,97% (active),37%,-2,99% (active),inactive,inactive,inactive,inactive
COc1ccc2nccc([C@@H](O)CN3CCC(NCc4cc5cc([N+](=O)[O-])ccc5[nH]4)CC3)c2c1,57% (active),29%,4,99% (active),inactive,inactive,inactive,inactive
O=C(C=Cc1ccc(Br)cc1)N1CCC(CCN2CCC(c3c[nH]c4ccccc34)CC2)CC1,24%,47%,2,98% (active),inactive,inactive,inactive,inactive
Cc1cccc2[nH]c(-c3ccc(-c4cccc(CNCc5ccccc5)c4)cc3)nc12,52% (active),3%,-1,102% (active),inactive,inactive,inactive,inactive
